Inconclusive results are not listed. A call without a number means that no potency is given here. Calls of active or inactive are those of the source. Unless noted, calls follow the shape of the dose curve; as a rule, active = well fitted curve in either direction with a large enough effect (not every such curve was filed as active); inconclusive = small, poorly fitted or top-dose-only effect, or another doubt; inactive = flat fitted curve, though single readings scatter.
target: Mitogen-activated protein kinase 10 (Mus musculus) (UniProt Q61831); assay: JNK3 AlphaScreen Assay (AID 530); details: JNK3 lysate, c-Jun phosphorylation; series mostly up to 57.1 µM;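 also: kinase came from lysate of stimulated human HepG2 cells; signal reports phosphorylation of biotinylated GST-cJun 1-79 at Ser73 with 10 µM ATP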
How it was run: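 Room-temperature AlphaScreen kinase assay; pre-activated HepG2 lysate as JNK3 source, biotin-GST-cJun(1-79) substrate, 10 uM ATP, compound 15 min preincubation.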

Structure (SMILES)	outcome
CCOC(=O)c1cncn1[C@H](C)c1ccccc1	inactive
CC[C@@]1(O)C(=O)OCc2c1cc1n(c2=O)Cc2cc3ccccc3nc2-1	inactive
CNCCc1ccc(O)c(O)c1	inactive
CC1=NN=C(c2ccc(N)cc2)c2cc3c(cc2C1)OCO3	inactive
NC(=NCCC[C@H](N)C(=O)O)N[N+](=O)[O-]	inactive
CCCCc1ccc(C(=O)O)nc1	inactive
Cc1nccc2c1[nH]c1ccccc12	inactive
O=C(O)CC[N+](=O)[O-]	inactive
c1ccc2sc(C3(N4CCCCC4)CCCCC3)cc2c1	inactive
S=C(NC1CCCCC1)N1CCC(c2cnc[nH]2)CC1	inactive
COC(=O)[C@@H](N)CCCN=C(N)N[N+](=O)[O-]	inactive
CCCN1CCO[C@@H]2c3cc(O)ccc3OC[C@H]21	inactive
C[C@@H](N)Cc1cnc[nH]1	inactive
CC(C)Oc1cccnc1N(C)C1CCN(Cc2ccccc2)CC1	inactive
O=C(O)Cc1cnc[nH]1	inactive
CC(=O)OCC1=C(C(=O)O)N2C(=O)[C@@H](N)[C@@H]2SC1	inactive
C#CCOC(=O)C1=CCCN(C)C1	inactive
CNCCc1c[nH]c2ccc(O)cc12	inactive
Cc1nc(-c2ccc(-c3ccc(C(=O)N4CCc5cc6c(cc54)C4(CCN(C)CC4)CO6)cc3)c(C)c2)no1	inactive
CCCN1CCC[C@H](c2cccc(O)c2)C1	inactive
Cc1c(C(=O)c2cccc3ccccc23)c2cccc3c2n1[C@H](CN1CCOCC1)CO3	inactive
NCc1cc(=O)[nH]o1	inactive
c1ccc(CCCN2CCN(CCOC(c3ccccc3)c3ccccc3)CC2)cc1	inactive
Clc1cnc(Oc2ccc(Oc3ncc(Cl)cc3Cl)cc2)c(Cl)c1	inactive
CN[C@@H]1C[C@@H](c2ccc(Cl)c(Cl)c2)c2ccccc21	inactive
O=c1cccc2n1CC1CNC[C@H]2C1	inactive
CCCN(CCC)[C@@H]1CCc2ccc(O)cc2C1	inactive
O=C1CCCN1CC#CCN1CCCC1	inactive
NCCc1c[nH]c2ccc(O)cc12	inactive
CC(=O)NCCc1c[nH]c2ccccc12	inactive

target: 3',5'-cyclic-AMP phosphodiesterase 4B (Homo sapiens) (UniProt Q07343); assay: qHTS Assay for Inhibitors of PDE-IV (AID 607; active = well fitted activation curve with a large enough effect in the main read-out, with a control signal flat, not every such curve was filed as active; also: potency is read from the fitted curve at half-maximal effect); details: HEK293 ACTOne CNG channel cells, membrane potential fluorescence; series mostly up to 22.9 µM
Sequence (Q07343 whole entry, looked up): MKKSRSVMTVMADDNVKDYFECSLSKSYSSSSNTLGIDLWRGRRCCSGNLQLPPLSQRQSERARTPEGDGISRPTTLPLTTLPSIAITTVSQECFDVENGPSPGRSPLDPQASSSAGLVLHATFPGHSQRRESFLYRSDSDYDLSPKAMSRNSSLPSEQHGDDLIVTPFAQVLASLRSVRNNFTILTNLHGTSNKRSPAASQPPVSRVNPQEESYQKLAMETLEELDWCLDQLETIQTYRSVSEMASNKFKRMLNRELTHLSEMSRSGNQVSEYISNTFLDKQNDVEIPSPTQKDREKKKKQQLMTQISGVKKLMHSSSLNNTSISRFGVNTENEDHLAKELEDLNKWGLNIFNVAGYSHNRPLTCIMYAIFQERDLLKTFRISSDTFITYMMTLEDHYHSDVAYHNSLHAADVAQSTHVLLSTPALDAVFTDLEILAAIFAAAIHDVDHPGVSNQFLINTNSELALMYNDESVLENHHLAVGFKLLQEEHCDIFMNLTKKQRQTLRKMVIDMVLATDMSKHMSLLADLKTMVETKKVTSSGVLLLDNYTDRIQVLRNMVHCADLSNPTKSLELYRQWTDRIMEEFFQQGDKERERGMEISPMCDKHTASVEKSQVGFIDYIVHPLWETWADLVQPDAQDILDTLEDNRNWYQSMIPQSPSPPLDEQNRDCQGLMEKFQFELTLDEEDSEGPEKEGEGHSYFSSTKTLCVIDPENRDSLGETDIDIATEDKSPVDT
How it was run: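 Cell-based read-out of cAMP via a modified cyclic nucleotide-gated channel and membrane potential dye (535/590 nm) in HEK293 cells expressing PDE4 endogenously. Compounds tested up to 22.9 uM final; 100 uM RO 20-1724 reference.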

Structure (SMILES)	Potency
CCOC(=O)c1cncn1[C@H](C)c1ccccc1	inactive
CC[C@@]1(O)C(=O)OCc2c1cc1n(c2=O)Cc2cc3ccccc3nc2-1	inactive
CNCCc1ccc(O)c(O)c1	inactive
CC1=NN=C(c2ccc(N)cc2)c2cc3c(cc2C1)OCO3	inactive
CCCCc1ccc(C(=O)O)nc1	inactive
Cc1nccc2c1[nH]c1ccccc12	inactive
O=C(O)CC[N+](=O)[O-]	inactive
c1ccc2sc(C3(N4CCCCC4)CCCCC3)cc2c1	inactive
S=C(NC1CCCCC1)N1CCC(c2cnc[nH]2)CC1	inactive
CCCN1CCO[C@@H]2c3cc(O)ccc3OC[C@H]21	inactive
C[C@@H](N)Cc1cnc[nH]1	inactive
CC(C)Oc1cccnc1N(C)C1CCN(Cc2ccccc2)CC1	inactive
O=C(O)Cc1cnc[nH]1	inactive
CC(=O)OCC1=C(C(=O)O)N2C(=O)[C@@H](N)[C@@H]2SC1	inactive
C#CCOC(=O)C1=CCCN(C)C1	398 nM (active)
CNCCc1c[nH]c2ccc(O)cc12	inactive
CCCN1CCC[C@H](c2cccc(O)c2)C1	inactive
Cc1c(C(=O)c2cccc3ccccc23)c2cccc3c2n1[C@H](CN1CCOCC1)CO3	inactive
NCc1cc(=O)[nH]o1	inactive
c1ccc(CCCN2CCN(CCOC(c3ccccc3)c3ccccc3)CC2)cc1	inactive
Clc1cnc(Oc2ccc(Oc3ncc(Cl)cc3Cl)cc2)c(Cl)c1	inactive
CN[C@@H]1C[C@@H](c2ccc(Cl)c(Cl)c2)c2ccccc21	inactive
O=c1cccc2n1CC1CNC[C@H]2C1	inactive
CCCN(CCC)[C@@H]1CCc2ccc(O)cc2C1	inactive
O=C1CCCN1CC#CCN1CCCC1	inactive
NCCc1c[nH]c2ccc(O)cc12	inactive
CC(=O)NCCc1c[nH]c2ccccc12	inactive
